# Compounds with a hit are over-represented: about 4.2% of the library has one in this group of screens.
# BJeLR lethal – kills HRASV12-expressing BJeLR cells; BJeLR (HRASV12) viability, CellTiter-Glo ATP luminescence, 48 h; inhibition, % (test concentration not listed); 300,000 tested, 0.17% active; AID 1554; in the data active means inhibition above about 50%
# Mtb FBA inh – Mtb fructose-bisphosphate aldolase inhibition; P9WQA3; purified M. tuberculosis FBA, fluorescence read-out; inhibition, % at 1 µM; 360,000 tested, 2.3% active; AID 588726;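 further: 0% = vehicle and 100% = reference inhibitor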
# RecA intein inh – inhibitors of M. tuberculosis RecA intein splicing; 290,000 tested, 0.75% active; inhibition, % (concentration not given with the values); cell-free RecA intein splicing, fluorescence; P9WHJ3; in the data active means inhibition above about 30%;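 further: 0% = vehicle wells and 100% = reference inhibitor control wells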
# Target sequence (P9WHJ3 whole entry, looked up): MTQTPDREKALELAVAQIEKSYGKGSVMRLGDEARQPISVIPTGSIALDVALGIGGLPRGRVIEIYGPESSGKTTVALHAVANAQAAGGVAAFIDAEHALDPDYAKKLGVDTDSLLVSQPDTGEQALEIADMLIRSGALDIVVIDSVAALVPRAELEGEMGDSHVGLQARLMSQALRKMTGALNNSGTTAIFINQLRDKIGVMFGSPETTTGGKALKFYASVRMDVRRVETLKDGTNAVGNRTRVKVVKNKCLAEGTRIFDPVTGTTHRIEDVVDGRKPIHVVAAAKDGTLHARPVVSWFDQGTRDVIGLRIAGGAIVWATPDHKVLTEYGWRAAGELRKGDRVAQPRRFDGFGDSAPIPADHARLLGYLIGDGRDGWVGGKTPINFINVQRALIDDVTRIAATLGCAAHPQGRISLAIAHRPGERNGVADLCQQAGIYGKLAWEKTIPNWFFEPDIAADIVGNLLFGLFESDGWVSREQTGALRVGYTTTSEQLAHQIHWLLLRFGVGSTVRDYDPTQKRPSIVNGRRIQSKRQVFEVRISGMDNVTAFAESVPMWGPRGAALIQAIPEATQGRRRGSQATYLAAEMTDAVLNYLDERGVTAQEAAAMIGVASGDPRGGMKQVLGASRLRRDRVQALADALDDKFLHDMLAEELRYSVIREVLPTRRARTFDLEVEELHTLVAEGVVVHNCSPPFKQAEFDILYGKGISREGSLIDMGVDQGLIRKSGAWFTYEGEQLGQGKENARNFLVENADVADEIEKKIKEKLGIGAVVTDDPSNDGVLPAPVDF
# GDH-TPI counter-1 – GDH-TPI coupled enzyme inhibition counter-screen | inhibition, % at 4.8 µM | GDH-TPI coupled enzyme counterscreen, NADH absorbance | 360,000 tested, 1.2% active; in the data active means inhibition above about 30%;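 further: 0% = DMSO wells and 100% = wells lacking the enzyme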
# PrPC surface inh – inhibitors of human cell surface prion protein PrPC | TR-FRET read-out | 370,000 tested, 0.43% active | AID 720596 | inhibition, % at 13.8 µM | P04156; in the data active means inhibition above about 24%; further: 0% = median of the test wells and 100% = reference compound wells
# Mtb FBA confirm – confirmation of M. tuberculosis fructose-bisphosphate aldolase inhibitors; shares compounds with Mtb FBA inh; purified M. tuberculosis FBA, fluorescence read-out; inhibition, % at 1 µM; 5,600 tested, 78% active;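 further: 0% = vehicle wells and 100% = reference inhibitor wells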
# GDH-TPI counter-2 – counter-screen for M. tuberculosis FBA inhibitors: GDH-TPI coupled enzyme inhibition | shares compounds with Mtb FBA inh | GDH-TPI coupled enzyme counterscreen, fluorescence | inhibition, % at 1 µM | 5,600 tested, 81% active; in the data active means inhibition above about 10%
# GDH-TPI DR – counter-screen for M. tuberculosis FBA inhibitors: GDH-TPI dose response | AID 652145 | shares compounds with Mtb FBA inh | 170 tested, 79% active | IC50, µM | GDH-TPI coupled enzyme assay, fluorescence, artifact counterscreen; call rule not given here
# * = called active by the depositor; / = no result given; + = active, no number. Unless noted, no stated cut-off is given here; in the data, active means inhibition above about 27%; inactive means the rest.
SMILES,BJeLR lethal,Mtb FBA inh,RecA intein inh,GDH-TPI counter-1,PrPC surface inh,Mtb FBA confirm,GDH-TPI counter-2,others
CCCCCCSc1ccc(-c2nc3cc(C)ccn3c2NC2CCCCC2)cc1,/,7.2,/,6.3,2.5,/,/,
CCC(C)Sc1ccc(-c2nc3cc(C)ccn3c2NC2CCCCC2)cc1 (stereo unspecified),/,33.0*,/,29.0,11.7,+,+,
COc1cc2cc(C(=O)N(C)C3CCS(=O)(=O)C3)[nH]c2cc1OC (stereo unspecified),3.3,30.8*,4.0,19.3,-0.7,6.5,-2.5,
N#C/C(=C/c1cn(-c2ccccc2)nc1-c1cccc(S(=O)(=O)N2CCOCC2)c1)C(=O)NCc1ccco1,-31.4,2.5,-5.3,2.9,-0.6,/,/,
Clc1ccc([C@H]2OC[C@@]3(CNC4CCCCC4)CS[C@H](c4ccc(Cl)cc4)N23)cc1,/,/,/,/,6.7,/,/,
Cc1cccc(N2CCN(C(=O)c3cc(S(=O)(=O)N(C)C)ccc3Cl)CC2)c1C,/,/,/,/,-1.8,/,/,
COc1cc(OC)cc(-c2c(-c3cccs3)c3cc(-c4ccc5cc[nH]c5c4)ccc3n2C)c1,/,28.1*,/,37.9*,3.2,116.2*,110.6*,
O=C(OC12CCCN(C1)/C(=C/c1ccc(Cl)cc1)C2)c1ccccc1 (stereo unspecified),/,/,/,/,6.7,/,/,
COc1ccc(CCn2c(=N)c(C(=O)NCc3ccco3)cc3c(=O)n4ccccc4nc32)cc1,-0.5,7.2,-5.1,-1.2,-56.7,/,/,
Cc1cccc(NC(=O)NNC(=O)c2ccc3ccccc3c2O)c1,7.8,28.7*,-2.6,6.0,6.2,81.1*,59.0*,
COC(=O)C1CN(Cc2cn(Cc3ccccc3)nn2)CCS(=O)(=O)N1Cc1ccc(Cl)cc1 (stereo unspecified),/,/,/,/,-1.3,/,/,
CCOC(=O)c1sc2nc(CC(=O)OC)nc(NCc3ccco3)c2c1C,-2.0,19.7,6.6,10.6,-1.5,/,/,
O=C(N[C@H](C(=O)N1CCC[C@H]1C(=O)NC1CCCC1)C1CCCCC1)C1CCCC1,/,/,/,/,-1.4,/,/,
COc1cccc(OCC(=O)NNC(=O)c2ccc3ccccc3c2O)c1,-13.5,28.5*,-5.8,11.6,-0.8,+,+,
O=C(Cn1ccc(C(F)(F)F)n1)N/N=C/c1ccc(N2CCOCC2)cc1,1.2,39.0*,0.7,30.6,-0.5,127.4*,101.6*,
O=C(Nc1ccccc1)c1cccc(=O)o1,9.3,51.7*,-0.1,33.3*,-6.5,196.7*,174.3*,
CN1CCN(C(=O)CSc2nc(-c3cccs3)ccc2C#N)CC1,2.3,49.7*,0.2,27.9,-6.7,+,+,
COc1ccc(CCNC(=O)Nc2ccc3c(c2)[C@@]2(CC(=O)N(CC(C)C)C2c2ccccc2)C(=O)N3C)cc1OC (stereo partly specified),/,/,/,/,-7.0,/,/,
Cc1cc(=O)oc2c3c(cc(OCC(=O)N[C@@H](CC(C)C)C(=O)O)c12)OC(C)(C)CC3,-7.8,39.2*,-0.6,11.2,-10.2,39.3*,34.7*,
CC1CCc2c(ccc3ccccc23)C1=O (stereo unspecified),/,5.9,/,15.9,-2.2,/,/,
Cc1c(-c2ccnc3cc(C(=O)O)nn23)cnn1C,0.6,79.1*,-13.4,12.5,-9.8,22.4,16.8*,
CC(C)Oc1ccc2c3c(c(=O)oc2c1)CCC3,6.1,76.2*,-9.6,19.2,-0.9,86.0*,72.4*,
CC(C)CC(NC(N)=O)C(=O)Nc1ccc(Oc2ccccc2)cc1 (stereo unspecified),2.9,-1.3,2.4,1.3,-9.6,/,/,
Cc1ccccc1C(=O)N(C)[C@H]1C[C@H]2c3[nH]c4c(-c5ccc6c(c5)OCO6)cccc4c3CCN2C(=O)[C@H]1[C@H](C)O,/,/,/,/,3.0,/,/,
O=C(CCC(=O)N/N=C/c1ccco1)N/N=C/c1ccco1,-3.6,29.1*,0.5,4.4,3.0,75.8*,64.5*,
SMILES,BJeLR lethal,Mtb FBA inh,RecA intein inh,GDH-TPI counter-1,PrPC surface inh,Mtb FBA confirm,GDH-TPI counter-2,others
COc1ccc(-c2c(-c3cc(OC)cc(OC)c3)n(C)c3ccc(-c4ccc(S(N)(=O)=O)cc4)cc23)cc1,/,53.9*,/,11.9,-3.7,53.0*,46.9*,
Cc1ccc(-c2nnc(-c3cccs3)o2)cc1,-44.0,54.5*,-1.9,8.5,-6.6,61.3*,48.6*,
CC1CCN(C(=O)COC(=O)c2cc(Cl)cc(Cl)c2N)CC1,-11.2,80.7*,-1.0,-1.5,11.0,110.4*,90.0*,
O=C(NCC1COc2ccccc2O1)c1ccc(NC(=O)c2cccc(F)c2)cc1 (stereo unspecified),/,/,/,/,-6.8,/,/,
CCOC(=O)c1[nH]c2cc(OC)c(OC)cc2c1NC(=O)CN(C)C1CCCCC1,-14.9,33.5*,0.7,39.6*,11.5,8.1,-3.0,
Cc1c(OCC(=O)N2CCC(C(=O)O)CC2)ccc2c3c(c(=O)oc12)CCCC3,-3.1,66.1*,/,17.6,-0.8,69.7*,57.7*,
Nc1nnnn1/N=C/c1ccc(Br)cc1,0.1,1.2,0.7,6.9,2.2,/,/,
CC(=O)N1CCc2cc(Br)c(S(=O)(=O)NCc3ccc(Cl)cc3)cc21,/,/,/,/,-2.1,/,/,
COc1ccc2c(C)c(CC(=O)N3C[C@H]4C[C@@H](C3)c3cccc(=O)n3C4)c(=O)oc2c1,8.0,111.1*,1.0,11.1,-8.5,145.5*,103.7*,
CC(=O)Nc1ccc2c(c1)nc1n2CCN(C2CCCCC2)C1,/,55.6*,/,7.7,-3.0,197.2*,135.5*,
CC(C)C[C@H](NC(C)(C)C(=O)NC1CCCCC1)C(=O)NCCc1c[nH]c2ccccc12,/,/,/,/,-3.6,/,/,
Cc1cccc(C2Nc3ccccc3C(=O)N2c2ccccc2)n1 (stereo unspecified),3.0,61.4*,-3.8,-2.4,2.0,47.2*,46.4*,
Cc1ccc(-c2c(C#N)c(N)nc3c2CCCCCC3)o1,-7.9,31.5*,2.6,25.9,0.2,51.2*,38.2*,
COc1ccc(C2C(C#N)=C(N)Oc3n[nH]c(-c4ccccn4)c32)c(OC)c1OC (stereo unspecified),-3.6,-0.2,13.5,-9.4,-2.5,/,/,
Cc1cc(C)n2cc(CSc3ncn[nH]3)nc2n1,-2.5,94.8*,-2.3,2.5,6.2,1.2,-6.5,
COCCN1Cc2cc(C(=O)OC)c3c(c2C1=O)c1cc(OC)ccc1n3S(=O)(=O)c1ccc(C)cc1,/,/,/,/,-1.3,/,/,
CNc1ccccc1/C(O)=C(\C#N)C(=O)NCc1cccs1,/,/,/,/,3.9,/,/,
CC(C)(C)OC(=O)NCc1ccccc1/C=C/S(=O)(=O)NCCc1ccccc1,/,/,/,/,0.1,/,/,
COc1cc(C(=O)NCCCn2ccnc2)cc(OC)c1OC,-8.5,0.2,-0.1,6.5,5.8,/,/,
CC(=O)OC12CCCN(C1)/C(=C/c1ccc(Cl)cc1)C2 (stereo unspecified),/,/,/,/,-0.2,/,/,
